Measured values: PubChem BioAssay AID1159580 (chemical genetic matrix, 2015)
Screen size: about 5,500 compounds; about 2,000 (36%) were called active. Roughly 18% stayed inconclusive and do not appear here. The list shows a part of the results. Unmarked numbers belong to inactive results. No stated cut-off is given here; in the data, active means normalized growth mostly below about 0.91 (no sharp cut-off); inconclusive means no clear call, values can overlap the other calls; inactive means mostly above about 0.92.

Test: chemical genetic growth profiling, strain panel (AID 1159580);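 further: tested at 20 µM; growth read once vehicle control cultures reached saturation at 30 °C; 1 = growth at the plate median or of vehicle wells; lower values mean less growth of the strain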
Settings: S. cerevisiae deletion strains, growth OD
[1] = locus YAR019C, strain CDC15, active compounds read low
[2] = locus YBL105C, strain PKC1, active compounds read low
[3] = locus YBR135W, strain CKS1, active compounds read low
[4] = locus YBR136W, strain MEC1, active compounds read low
[5] = locus YBR160W, strain CDC28, active compounds read low
[6] = locus YDL017W, strain CDC7, active compounds read low
[7] = locus YDL028C, strain MPS1, active compounds read low
[8] = locus YDL101C, strain DUN1, active compounds read low
[9] = locus YDL108W, strain KIN28, active compounds read low
[10] = locus YDL132W, strain cdc53, active compounds read low
[11] = locus YDL214C, strain PRR2, active compounds read low
[12] = locus YDR052C, strain DBF4, active compounds read low
[13] = locus YDR054C, strain cdc34, active compounds read low
[14] = locus YDR226W, strain ADK1, active compounds read low
[15] = locus YDR477W, strain SNF1, active compounds read low
[16] = locus YER123W, strain YCK3, active compounds read low
[17] = locus YER133W, strain GLC7, active compounds read low
[18] = locus YFL009W, strain cdc4, active compounds read low
[19] = locus YFL029C, strain CAK1, active compounds read low
[20] = locus YFR003C, strain YPI1, active compounds read low
[21] = locus YFR019W, strain FAB1, active compounds read low
[22] = locus YFR028C, strain CDC14, active compounds read low
[23] = locus YGR040W, strain KSS1, active compounds read low
[24] = locus YGR052W, strain FMP48, active compounds read low
[25] = locus YGR092W, strain DBF2, active compounds read low
[26] = locus YHR030C, strain SLT2, active compounds read low
[27] = locus YHR079C, strain IRE1, active compounds read low
[28] = locus YHR082C, strain KSP1, active compounds read low
[29] = locus YHR205W, strain SCH9, active compounds read low
[30] = locus YIL147C, strain SLN1, active compounds read low
[31] = locus YJL095W, strain BCK1, active compounds read low
[32] = locus YJL128C, strain PBS2, active compounds read low
[33] = locus YJL157C, strain FAR1, active compounds read low
[34] = locus YJR016C, strain ILV3, active compounds read low
[35] = locus YJR066W, strain TOR1 (second series), active compounds read low
[36] = locus YJR066W, strain TOR1, active compounds read low
[37] = locus YKL048C, strain ELM1, active compounds read low
[38] = locus YKL067W, strain YNK1, active compounds read low
[39] = locus YKL101W, strain HSL1, active compounds read low
[40] = locus YKL193C, strain SDS22, active compounds read low
[41] = locus YKL203C, strain TOR2, active compounds read low
[42] = locus YLR113W, strain HOG1, active compounds read low
[43] = locus YLR133W, strain CKI1, active compounds read low
[44] = locus YLR403W, strain SFP1, active compounds read low
[45] = locus YML070W, strain DAK1, active compounds read low
[46] = locus YMR001C, strain CDC5, active compounds read low
[47] = locus YMR205C, strain PFK2 (second series), active compounds read low
[48] = locus YMR277W, strain FCP1, active compounds read low
[49] = locus YNL006W, strain LST8, active compounds read low
[50] = locus YNL020C, strain ARK1, active compounds read low
[51] = locus YNL161W, strain CBK1, active compounds read low
[52] = locus YNL183C, strain NPR1, active compounds read low
[53] = locus YNL207W, strain RIO2, active compounds read low
[54] = locus YNL222W, strain SSU72, active compounds read low
[55] = locus YNL307C, strain MCK1 (second series), active compounds read low
[56] = locus YOL078W, strain AVO1, active compounds read low
[57] = locus YOL136C, strain PFK27, active compounds read low
[58] = locus YOR061W, strain CKA2, active compounds read low
[59] = locus YOR119C, strain RIO1, active compounds read low
[60] = locus YOR231W, strain MKK1, active compounds read low
[61] = locus YOR329C, strain SCD5, active compounds read low
[62] = locus YPL031C, strain PHO85, active compounds read low
[63] = locus YPL153C, strain RAD53, active compounds read low
[64] = locus YPL204W, strain HRR25, active compounds read low
[65] = locus YPL209C, strain IPL1, active compounds read low
[66] = locus YPL256C, strain CLN2, active compounds read low
[67] = locus YPR025C, strain CCL1, active compounds read low
[68] = locus YPR106W, strain ISR1, active compounds read low
[69] = locus YPR111W, strain DBF20, active compounds read low
[70] = strain NNK1, active compounds read low
[71] = strain TSCII, active compounds read low

COC(=O)C1=C(Nc2ccccc2NS(=O)(=O)c2ccc(C(F)(F)F)cc2Cl)CSC1
normalized growth [1]: 0.977 | normalized growth [2]: 0.983 | normalized growth [3]: 0.976 | normalized growth [4]: 0.978 | normalized growth [5]: 0.977 | normalized growth [6]: 0.973 | normalized growth [7]: 0.976 | normalized growth [8]: 0.962 | normalized growth [9]: 0.985 | normalized growth [10]: 0.984 | normalized growth [11]: 0.939 | normalized growth [12]: 0.987 | normalized growth [13]: 0.995 | normalized growth [14]: 0.972 | normalized growth [15]: 0.947 | normalized growth [16]: 0.944 | normalized growth [17]: 0.966 | normalized growth [18]: 0.985 | normalized growth [19]: 0.973 | normalized growth [20]: 0.984 | normalized growth [21]: 0.976 | normalized growth [22]: 0.964 | normalized growth [23]: 0.933 | normalized growth [24]: 1.03 | normalized growth [25]: 0.957 | normalized growth [26]: 0.977 | normalized growth [27]: 0.97 | normalized growth [28]: 1.02 | normalized growth [29]: 0.972 | normalized growth [30]: 0.987 | normalized growth [31]: 0.985 | normalized growth [32]: 0.919 | normalized growth [33]: 0.949 | normalized growth [34]: 0.972 | normalized growth [35]: 0.942 | normalized growth [36]: 1.03 | normalized growth [37]: 0.945 | normalized growth [38]: 0.959 | normalized growth [39]: 0.932 | normalized growth [40]: 0.975 | normalized growth [41]: 1.01 | normalized growth [42]: 0.84 (active) | normalized growth [43]: 0.937 | normalized growth [44]: 0.903 | normalized growth [45]: 0.928 | normalized growth [46]: 0.977 | normalized growth [47]: 0.952 | normalized growth [48]: 0.985 | normalized growth [49]: 0.989 | normalized growth [50]: 0.951 | normalized growth [51]: 0.977 | normalized growth [52]: 0.966 | normalized growth [53]: 0.967 | normalized growth [54]: 0.978 | normalized growth [55]: 0.953 | normalized growth [56]: 0.975 | normalized growth [57]: 0.935 | normalized growth [58]: 0.955 | normalized growth [59]: 1.02 | normalized growth [60]: 0.91 | normalized growth [61]: 0.985 | normalized growth [62]: 0.971 | normalized growth [63]: 0.948 | normalized growth [64]: 0.936 | normalized growth [65]: 0.975 | normalized growth [66]: 0.918 | normalized growth [67]: 0.982 | normalized growth [68]: 0.943 | normalized growth [69]: 0.979 | normalized growth [70]: 0.971 | normalized growth [71]: 0.978

COC(=O)c1sccc1NS(=O)(=O)c1cc(Cl)cc(Cl)c1
normalized growth [1]: 0.955 | normalized growth [2]: 0.946 | normalized growth [3]: 0.958 | normalized growth [4]: 0.951 | normalized growth [5]: 0.947 | normalized growth [6]: 0.954 | normalized growth [7]: 0.958 | normalized growth [8]: 0.949 | normalized growth [9]: 0.961 | normalized growth [10]: 0.958 | normalized growth [11]: 0.975 | normalized growth [12]: 0.957 | normalized growth [13]: 0.944 | normalized growth [14]: 0.954 | normalized growth [15]: 0.977 | normalized growth [16]: 0.994 | normalized growth [17]: 0.987 | normalized growth [18]: 0.954 | normalized growth [19]: 0.951 | normalized growth [20]: 0.957 | normalized growth [21]: 0.967 | normalized growth [22]: 0.958 | normalized growth [23]: 0.981 | normalized growth [24]: 1.05 | normalized growth [25]: 0.948 | normalized growth [26]: 1.04 | normalized growth [27]: 1.01 | normalized growth [28]: 1.06 | normalized growth [29]: 0.992 | normalized growth [30]: 0.955 | normalized growth [31]: 1.07 | normalized growth [32]: 0.925 | normalized growth [33]: 0.976 | normalized growth [34]: 0.959 | normalized growth [35]: 1.01 | normalized growth [36]: 1.06 | normalized growth [37]: 0.939 | normalized growth [38]: 0.973 | normalized growth [39]: 0.959 | normalized growth [40]: 0.958 | normalized growth [41]: 1.05 | normalized growth [42]: 0.92 | normalized growth [43]: 0.962 | normalized growth [44]: 0.996 | normalized growth [45]: 0.991 | normalized growth [46]: 0.949 | normalized growth [47]: 0.978 | normalized growth [48]: 0.96 | normalized growth [49]: 0.96 | normalized growth [50]: 0.964 | normalized growth [51]: 0.954 | normalized growth [52]: 1.02 | normalized growth [53]: 0.955 | normalized growth [54]: 0.953 | normalized growth [55]: 0.956 | normalized growth [56]: 0.963 | normalized growth [57]: 0.996 | normalized growth [58]: 0.979 | normalized growth [59]: 1.03 | normalized growth [60]: 0.986 | normalized growth [61]: 0.961 | normalized growth [62]: 0.987 | normalized growth [63]: 1.01 | normalized growth [64]: 0.975 | normalized growth [65]: 0.947 | normalized growth [66]: 0.963 | normalized growth [67]: 0.957 | normalized growth [68]: 0.945 | normalized growth [69]: 0.935 | normalized growth [70]: 0.948 | normalized growth [71]: 0.952
